Assay outcomes (PubChem BioAssay)
Only some compounds are listed: those with a hit (about 4.7% of all), similar ones and a draw of the others.
D1 agonist: Allosteric Agonists of the Human D1 Dopamine Receptor: qHTS; D(1A) dopamine receptor (Homo sapiens), P21728; HEK293 T-REx D1 cells, calcium flux, agonist mode; activation, % at 2 µM; 360,000 tested, 1% active; in the data active = activation above about 30%; note: 0% is about no effect
Target sequence (P21728 whole entry, looked up): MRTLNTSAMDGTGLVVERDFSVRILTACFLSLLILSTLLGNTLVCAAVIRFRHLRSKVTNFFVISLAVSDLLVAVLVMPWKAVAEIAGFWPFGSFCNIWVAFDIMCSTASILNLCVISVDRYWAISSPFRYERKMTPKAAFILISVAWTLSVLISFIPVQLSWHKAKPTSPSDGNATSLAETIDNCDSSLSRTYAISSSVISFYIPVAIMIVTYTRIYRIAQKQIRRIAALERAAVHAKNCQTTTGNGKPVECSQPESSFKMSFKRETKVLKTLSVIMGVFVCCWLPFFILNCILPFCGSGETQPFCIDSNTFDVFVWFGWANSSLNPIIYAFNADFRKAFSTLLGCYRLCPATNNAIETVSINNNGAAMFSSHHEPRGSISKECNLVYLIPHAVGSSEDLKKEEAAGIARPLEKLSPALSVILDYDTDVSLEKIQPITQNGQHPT
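Inducible HEK293 T-REx D1 cells, force-coupled to calcium signalling, were plated at 4000 cells/well with tetracycline and held overnight at 30 C. After no-wash calcium dye loading, compound-evoked calcium rise over 180 s flagged agonists.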
D1 antagonist: Antagonist of Human D 1 Dopamine Receptor: qHTS. HEK293 TREx D1 cells, calcium flux, dopamine EC80; active compounds read low. activity change, negative = inhibition, % at 10 µM. 360,000 tested, 3.2% active. AID 504652, 2011; in the data active = activity change below about -30%; note: % is set by controls: 0 for no effect and ±100 for the full control effect
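Tetracycline-induced HEK293 Trex D1 cells, force-coupled to calcium, dye-loaded; compounds added and read 180 s, then EC80 dopamine added and calcium flux tracked kinetically another 180 s.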
TRHR enhancer-1: qHTS for Small Molecule Agonists and Allosteric Enhancers of Human TRH Receptor: Primary Screen for Enhancers | Thyrotropin-releasing hormone receptor (Homo sapiens), P34981 | TRHR cells, fluo-8 calcium fluorescence, EC20 TRH enhancement | enhancement, % at 2 µM | 360,000 tested, 0.66% active; in the data active = enhancement above about 30%; note: 0% is about no effect
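Enhancer read-out: after compound pinning and an initial kinetic agonist-mode read, an EC20 of TRH (10 nM final) was injected and fluo-8 calcium signal (Ex 480/Em 530) followed at 1 s/cycle for 100 cycles in TRHR-expressing cells.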
D1 PAM: Potentiators of Human D1 Dopamine Receptor: qHTS | 360,000 tested, 0.036% active | potentiation, % at 10 µM | HEK293 TREx D1 cells, calcium flux, dopamine EC20 potentiation | AID 504651, 2011; in the data active = potentiation above about 30%; note: 0% is about no effect
TRHR agonist-1: qHTS for Small Molecule Agonists and Allosteric Enhancers of Human TRH Receptor: Primary Screen for Agonists. TRHR cells, calcium flux fluo-8, FDSS agonist mode. activation, % at 2 µM. 360,000 tested, 0.18% active; in the data active = activation above about 30%; note: 0% is about no effect
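Agonist-mode FDSS calcium read (Ex 480/Em 530, 1 s cycles) in 1536-well TRHR cells with fluo-8 dye, after 10-cycle baseline and 23 nL compound addition; TRH at EC20 (10 nM final) added afterwards for the enhancer phase.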
TRHR enhancer-2: qHTS for Small Molecule Agonists and Allosteric Enhancers of Human TRH Receptor: Confirmation Screen for Enhancers | shares compounds with TRHR enhancer-1 | TRH receptor cell assay, enhancer confirmation qHTS | activity change, negative = inhibition, % at 46.1 µM | 970 tested, under 10 active | AID 493076, 2011;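 note: compound effect scored on response to added TRH at EC20 of 10 nM; 0% is about no effect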
TRHR agonist-2: qHTS for Small Molecule Agonists and Allosteric Enhancers of Human TRH Receptor: Confirmation Screen for Agonists; shares compounds with TRHR enhancer-1; TRHR-expressing cells, agonist activation read-out; Potency, µM (highest dose often 46.1 µM), for the others: top-dose activation, most hits filed as activators; 970 tested, 8% active; note: potency is the fitted concentration of half-maximal effect; 0% is about no effect; nearly all actives have a fitted effect of over 75% in size
An asterisk follows results filed as active; ? = inconclusive; . = no result given. Unless noted, calls come from the whole dose curve; as a rule, active = well fitted curve in the direction sought with a large enough effect; inconclusive = small, poorly fitted or top-dose-only effect, or another doubt; inactive = no such curve, though single readings can be large; an effect the other way counts as inactive or inconclusive.

SMILES	D1 agonist	D1 antagonist	TRHR enhancer-1	D1 PAM	TRHR agonist-1	TRHR enhancer-2	TRHR agonist-2
Cc1ccc(NC(=O)c2cc3c(=O)n(Cc4ccco4)ccc3nc2C)cc1C	0	-9	5	0	0	.	.
Cc1ccc2oc(C(=O)NCc3ccc(S(N)(=O)=O)cc3)cc(=O)c2c1	0	0	-10	7	-1	.	.
Cc1ccc(C)c(NC(=O)CCc2c(C)n(C)c3cc(-c4ccccc4C)nn3c2=O)c1	1	15	-2	-3	-1	.	.
CCOc1ccccc1NC(=O)NC1CC2CCCC(C1)N2Cc1nnnn1CCc1ccccc1 (configuration not stated)	3	10	-1	7	61*	-7	2%
CCOC(=O)N1CCN(CCC(=O)c2ccc(Cl)cc2)CC1	3	-8	-2	0	0	.	.
Cc1ccc(NC(=O)C2CCN(C(=O)c3sc4nc[nH]c(=O)c4c3C)CC2)cc1F	1	-29	-6	-6	0	.	.
O=C(c1ccc(F)cc1)C1CCN(C(=O)Nc2ccccc2Cl)CC1	3	4	50*	-2	0	-2	1%
Cc1ccc(S(=O)(=O)N2CCCc3cc(NS(=O)(=O)c4ccc(F)c(C)c4)ccc32)cc1	3	6	-1	-1	-1	.	.
COc1ccccc1NC1=C(Cl)C(=O)N(C2CCCCC2)C1=O	1	-88*	46*	-2	0	10	4%
CS/C(=C\[N+](=O)[O-])Nc1ccc(OC(F)(F)F)cc1	6	-9	43*	-1	1	-3	?
COC(=O)C1=NN(C(=O)c2ccc(Cl)cc2)C(O)(c2ccccc2)C1 (configuration not stated)	30*	3	-6	-4	47*	-7	18µM*
COc1ccc(NC(=O)COc2ccc3c(c2)CCC3)cc1	5	-11	42*	3	0	-6	0%
O=C(CN1CCCC1)Nc1ccc(Br)cc1[N+](=O)[O-]	1	18	26	1	0	.	.
CSCCC(NC(=O)c1ccc(Cl)c([N+](=O)[O-])c1)C(=O)N1CCN(C/C=C/c2ccccc2)CC1 (configuration not stated)	0	4	66*	-4	0	-2	1%
CC1CN(C(=O)Nc2ccc(C(=O)NCc3ccccc3F)cc2)c2ccccc2S1 (configuration not stated)	9	7	1	-2	-2	.	.
Fc1ccc(-c2nn(-c3ccc(Cl)cc3)c3c2cnc2ccc(F)cc23)cc1	2	6	-6	1	0	.	.
C=CCn1c(=O)n(C(=O)OCC)c2cc(Br)ccc21	0	-2	66*	9	1	-7	1%
Cn1nnnc1SCC(=O)NNC(=O)c1ccc(F)cc1	2	-1	44*	6	1	-6	-1%
O=C1CCCN1CCCNc1ncnc2c1cnn2-c1ccc(Cl)cc1	8	-13	54*	-1	0	-8	5%
O=C(CCSCc1cccc(Cl)c1)NCc1ccccc1Cl	8	-11	1	-1	-1	.	.
Fc1ccc2c(c1)-c1nc(-c3ccccc3)cc(-c3ccccc3)c1CO2	-1	3	4	3	1	.	.
COc1nc(-c2ccc(C)cc2)ccc1-c1noc(-c2cccnc2)n1	0	9	2	-2	1	.	.
O=C(N/N=C/c1sc2ccccc2c1O)c1ccccc1	60*	10	-6	-1	38*	1	21µM*
O=[N+]([O-])c1ccc2sc(SCc3nc4ccccn4c3Br)nc2c1	1	-18	41*	-8	-1	-7	3%
CCCCCn1c(=O)[nH]c2cc(C(=O)NCCCN(C)Cc3ccccc3)ccc2c1=O	4	21	3	-9	3	.	.
SMILES	D1 agonist	D1 antagonist	TRHR enhancer-1	D1 PAM	TRHR agonist-1	TRHR enhancer-2	TRHR agonist-2
COc1ccc(S(=O)(=O)N2CCCOC2CNC(=O)C(=O)NCc2ccco2)cc1C (configuration not stated)	1	-12	3	4	-1	.	.
c1coc(-c2ccnc3ncnn23)c1	5	2	49*	-3	-1	-5	-1%
COc1ccc(C(=O)c2sc3nc(-c4ccccc4)ccc3c2N)cc1OC	57*	1	2	-5	44*	-3	?
COc1ccc(Cl)cc1C(=O)Nc1ccc(CN2CCCCC2)cc1	2	-8	64*	-11	2	3	7%
CCCCCn1nc(-c2ccccc2)c2nc3ccccc3nc21	37*	21	10	7	26	2	16µM*
Oc1c(Cl)cc(Cl)cc1/C=C/c1ccc2cccc(O)c2n1	114*	-14	-10	-1	42*	?	?
Nc1ncc(S(=O)(=O)Nc2ccc(F)cc2F)cn1	0	-14	2	-2	0	.	.
Cc1ccccc1N1CCN(c2ccc(NC(=O)C3CCCCC3C(=O)O)cc2)CC1 (configuration not stated)	1	14	42*	-5	1	-3	4%
C/C=C/c1ccc(OCCCCNCc2ccco2)c(OC)c1	17	3	69*	-3	0	?	?
COc1cc(C(=O)N/N=C/c2ccc(OC(=O)c3ccccc3Cl)cc2)ccc1O	0	-8	53*	-2	0	6	6%
Cc1ccc(COc2ccc(-c3cc(C(F)(F)F)n4nc(C)cc4n3)cc2)cc1	0	6	3	-1	-3	.	.
Nc1c(-c2ccccc2)cc[nH]c1=O	6	-5	4	0	2	.	.
CC(C)Cc1nnc(NC(=O)CN2C(=O)NC3(CC(C)CC(C)(C)C3)C2=O)s1 (configuration not stated)	0	20	3	-1	0	.	.
COc1ccc(OCC(=O)NCCS(=O)(=O)N2CCN(c3cccc(Cl)c3)CC2)cc1	6	-7	0	-3	0	.	.
CCCn1c(=O)n(CC(=O)NCC2CCCO2)c(=O)c2c3c(sc21)COC(C)(C)C3 (configuration not stated)	1	-9	3	0	0	.	.
Nc1nc(SCC(=O)N2CCOCC2)[nH]c(=O)c1-c1ccccc1	3	7	65*	-1	1	7	0%
O=C(c1ccc(CSc2nc3ccncc3n2Cc2ccccc2F)cc1)N1CCCCC1	-1	4	58*	0	0	-9	0%
